Assay [1] can be described thus: Her2 expression decrease, cell viability multiplex – SKBR3 breast tumor cells, AlphaScreen, ATP viability, primary screen (AID 461;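 active means Her2 level under about 52% in both replicate screens, with viability over 70% of control, limit read from the data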;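 on Her2 level: lower value means less Her2 protein in the cells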;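 on viability: percent of carrier control wells set as 100% viability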). The settings on record: SKBR3 Her2 protein level, 18-24 h, measured here: SKBR3 viability, ATP luminescence, at 10 µM. Background: Alpha assays give light when donor and acceptor beads are brought close together.
In assay [2] the target is Receptor tyrosine-protein kinase erbB-2 (Homo sapiens) (UniProt P04626). The assay is described as above. The settings on record: 18-24 h, at 10 µM, stronger effect = lower value.
Assay [3] is described as follows: reduced viability of SK-BR-3 breast cancer cells – cell-based, 24 h, human, pilot screen (AID 572;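 active means viability at or below 10% of carrier control in both of two separate runs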;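 further: compound exposure lasted between 18 and 24 h rather than exactly 24 h; 100% = carrier-treated control wells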). The settings on record: SK-BR-3 viability, CellTiter-Glo luminescence, at 10 µM, stronger effect = lower value.
Assay [4] is described as follows: HUVEC growth inhibition – cell-based, human, primary screen (AID 575).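 Further: 100% = median of untreated cell wells with 0.1% DMSO on each plate.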 As to conditions: HUVEC proliferation, CellTiter-Glo luminescence, 72 h; at 10 µM; stronger effect = lower value.
A short description of assay [5]: H69AR cell proliferation blockers – human, duplicate replicates, primary screen (AID 580;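 active means viability at or under a set limit in both replicates, limit being median viability minus 3 SD, cut at about 48% in these data, passing the limit was not always enough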;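 further: 100% = mean luminescence of untreated wells and 0% = no signal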). As to conditions: H69AR lung tumor cells viability, ATP luminescence, 72 h; at 10 µM; stronger effect = lower value.
A short description of assay [6]: MRP1 drug-resistance reversers in H69AR cells – cell-based, doxorubicin co-treatment, pilot screen (AID 601;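 active means viability loss from added drug above about 55%, and viability with drug at most 40%, in both replicates, limit read from the data, passing the limit was not always enough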). As to conditions: CellTiter-Glo, 72 h, at 10 µM; for differential viability (reversal): stronger effect = higher value.
The nature of assay [7]: yeast transport mutant growth inhibition pilot in 384-well plates, post-Golgi transport modulator project (AID 636; in the data active means inhibition above about 31%). As to conditions: absorbance 615 nm, about 18 h, stronger effect = higher value.
The nature of assay [8]: growth suppression of yeast trafficking mutant, preliminary HTS, modulators of trafficking downstream of Golgi apparatus project, 1536-format plate, OD 615 nm (AID 637; in the data active means inhibition above about 30%). The settings on record: yeast transport mutant growth, absorbance 615 nm, 18 h; stronger effect = higher value.
Assay [9] is described as follows: S. cerevisiae growth inhibition in permissive medium (OD615), pilot counter-assay for S. cerevisiae lifespan shortening project, permissive growth control (AID 705;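 active means growth inhibition above 25% in both replicates, a cutoff set 3 SD above the mean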). As to conditions: OD615, 24 h, at 10 µM, stronger effect = higher value.
Assay [10] in a line: S. cerevisiae growth inhibition in restrictive medium, OD615, pilot screen, restrictive growth control, yeast lifespan reduction project (AID 706;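 active means growth inhibition above a set limit, 3 SD over mean compound inhibition, in both replicates, cut at about 43% in these data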;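 further: modified DeaD lifespan yeast strain shifted to restrictive glucose medium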). The settings on record: OD615, 48 h, at 10 µM, stronger effect = higher value.
A short description of assay [11]: doxorubicin toxicity protection in MRP-1 cells – H69AR cells, CellTiter-Glo, duplicate, MRP-1 activator project, pilot screen (AID 807;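 active means viability increase at or above a cutoff of the median across tested compounds plus 3 SD, cut at about 8.5% in these data, passing the limit was not always enough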;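 further: compound pretreatment 18-22 h then 72 h combined with doxorubicin; 0% = doxorubicin alone and 100% = vehicle without doxorubicin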). The settings on record: H69AR viability with doxorubicin, CellTiter-Glo luminescence; at 10 µM; stronger effect = higher value. Background: In ATP-based viability assays light output follows the ATP content of the culture.
Assay [12] can be described thus: viability of HCT116 without oncogenic beta-catenin – human colon tumor cells, pilot screen (AID 823;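 active means cell viability at or below a set limit in both duplicate runs, the limit being the all-compound median minus 4 SD, cut at about 23% in these data, passing the limit was not always enough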;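 further: 0% = wells killed by 20 µM Hyamine and 100% = untreated DMSO cell wells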). The settings on record: HCT116 beta-catenin knockout viability, CellTiter-Glo, 60 h; at 10 µM; stronger effect = lower value.
Assay [13] in a line: viability of PTEN-null HCT116 cells – cell-based, HCT116 clonal line, CellTiter-Glo, pilot screen (AID 824;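 active means viability at or below 27.92% in each of two runs, the all-compound median minus 4 SD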;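 further: 0% = 20 µM Hyamine control and 100% = vehicle cell control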). The settings on record: HCT116 PTEN-deleted viability, 60 h, at 10 µM, stronger effect = lower value.
Assay [14] is described as follows: RAM pathway blockade in budding yeast – dse1pr::URA3 reporter, 5-FOA selection, pilot screen (AID 869;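 active means inhibition over a set limit, the all-compound mean plus 3 SD, in both replicate runs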;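 further: 0% = DMSO wells with no growth and 100% = 10 µM 1-NA-PP1 with full growth; RAM network block rescues cells from 5-FOA so hits raise OD615 growth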). As to conditions: S. cerevisiae dse1pr::URA3 5-FOA growth, OD615, 2 d; at 10 µM; stronger effect = higher value; strain carries analog-sensitive mutant Cbk1 kinase.
Assay [15] can be described thus: RAM signaling pathway blockade in yeast – S. cerevisiae, Pdr1DBD-CYC8 efflux-inhibited sensitized strain, primary screen (AID 1298;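 active means RAM network inhibition above 8.4% in each of two replicates, 3 SD over the compound average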;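 further: 0% = DMSO untreated cells without growth and 100% = 10 µM 1-NA-PP1 full growth; higher means more yeast growth rescued from 5-FOA killing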). The settings on record: S. cerevisiae cbk1-as DSE1-URA3 strain, 5-FOA growth OD615, 2 d; at 50 µM; stronger effect = higher value.
Where [16] appears, read: H69AR cells + 2 uM doxorubicin, measured here: viability with 2 uM doxorubicin, stronger effect = lower value.
Where [17] appears, read: H69AR cells, compound alone cytotoxicity.

Inconclusive results are not listed. Activity calls are given as the source filed them.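 How the source made its calls, unless noted: active means viability at or below 30% in both replicate assays; inconclusive means viability at or below 30% in just one of the two assays; inactive means the rest.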

We go through 9 compounds from PubChem BioAssay.

By viability is commonly meant a read-out of living cells in per cent, often relative to untreated cells. Usually inhibition stands for the drop in the measured response relative to a control, in per cent.

Sequence of Receptor tyrosine-protein kinase erbB-2 (Homo sapiens) (P04626 whole entry, looked up): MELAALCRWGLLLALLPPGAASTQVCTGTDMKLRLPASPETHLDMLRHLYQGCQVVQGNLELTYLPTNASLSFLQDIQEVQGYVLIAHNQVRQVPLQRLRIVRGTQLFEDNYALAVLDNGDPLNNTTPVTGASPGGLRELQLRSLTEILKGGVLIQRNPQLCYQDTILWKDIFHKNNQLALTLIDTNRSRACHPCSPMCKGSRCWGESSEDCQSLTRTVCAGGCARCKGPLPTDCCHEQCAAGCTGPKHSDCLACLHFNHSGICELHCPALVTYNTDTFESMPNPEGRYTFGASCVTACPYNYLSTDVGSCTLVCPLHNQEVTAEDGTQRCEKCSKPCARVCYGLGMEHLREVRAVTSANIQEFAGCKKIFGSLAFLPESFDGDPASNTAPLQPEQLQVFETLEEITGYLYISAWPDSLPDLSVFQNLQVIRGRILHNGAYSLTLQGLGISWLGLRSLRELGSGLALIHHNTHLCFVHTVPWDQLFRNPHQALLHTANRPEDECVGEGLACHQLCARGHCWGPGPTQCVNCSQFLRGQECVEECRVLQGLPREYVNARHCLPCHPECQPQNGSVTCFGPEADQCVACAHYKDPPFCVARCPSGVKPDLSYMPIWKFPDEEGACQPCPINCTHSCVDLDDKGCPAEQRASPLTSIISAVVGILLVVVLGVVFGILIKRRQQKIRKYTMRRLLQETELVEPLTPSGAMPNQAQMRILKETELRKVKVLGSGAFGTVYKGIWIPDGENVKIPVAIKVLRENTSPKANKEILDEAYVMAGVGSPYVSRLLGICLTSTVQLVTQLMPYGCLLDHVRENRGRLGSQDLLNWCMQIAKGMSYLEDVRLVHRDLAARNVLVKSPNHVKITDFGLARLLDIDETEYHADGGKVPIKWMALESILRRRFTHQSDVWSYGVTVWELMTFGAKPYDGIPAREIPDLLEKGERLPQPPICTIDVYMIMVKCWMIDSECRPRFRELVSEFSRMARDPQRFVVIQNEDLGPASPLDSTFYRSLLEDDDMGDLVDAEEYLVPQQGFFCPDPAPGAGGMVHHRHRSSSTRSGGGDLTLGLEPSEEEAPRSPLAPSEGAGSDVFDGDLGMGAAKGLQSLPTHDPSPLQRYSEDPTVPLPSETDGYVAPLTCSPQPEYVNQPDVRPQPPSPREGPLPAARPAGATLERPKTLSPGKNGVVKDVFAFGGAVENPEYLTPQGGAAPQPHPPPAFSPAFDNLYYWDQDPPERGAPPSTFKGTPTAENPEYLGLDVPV

For the compound `Cc1nc2ccccc2c2oc(C(=O)N3CCC(N4CCCCC4)CC3)cc12`, the viability was 102% in assay [1]; 102% (inactive) in [3]; 75.7% (inactive) in [4]; 87.4% (inactive) in assay [5]; 78.1% in [6] (setting [16]); 87.4% in assay [6] (setting [17]). Also, the values for the viability in assay [12] and in assay [13] were 83.9% (inactive) and 79.6% (inactive), respectively. Further, the Her2 level in assay [2] is 104% (inactive). The differential viability (reversal) in [6] (H69AR cells + 2 uM doxorubicin) was 9.3% (inactive). Besides, the inhibition in [7] was -2.82% (inactive); in assay [8], 0.17% (inactive); in assay [14], 0.43% (inactive). The figures for the growth inhibition in assay [9] and in [10] were -9.32% (inactive) and -4.43% (inactive), respectively. For the same compound, the viability increase in assay [11] was -4.92% (inactive). In addition, the RAM network inhibition in [15] was 4.3% (inactive).
Regarding `Cc1cccc(OCc2nc(C#N)c(NCCN(C)C)o2)c1`, the viability was 97% in assay [1]; 97% (inactive) in assay [3]; 79.7% (inactive) in assay [4]; 84.8% (inactive) in [5]; 87.3% in assay [6] (setting [16]); 84.8% in assay [6] (setting [17]). Besides, the figures for the viability in [12] and in [13] were 102% (inactive) and 103% (inactive), respectively. Also, the Her2 level in [2] was 81.5% (inactive). In assay [6] (H69AR cells + 2 uM doxorubicin), the differential viability (reversal) is -2.44% (inactive). Moreover, the inhibition in assay [7] was -2.4% (inactive); in assay [8], -2.46% (inactive); in assay [14], 0.445% (inactive). The growth inhibition was -4.31% (inactive) in assay [9] and 1.57% (inactive) in assay [10]. The viability increase in [11] was -3.62% (inactive). Also, the RAM network inhibition in assay [15] is 3.81% (inactive).
In the case of `CCOC(=O)Cn1c(=O)c(-c2ccccc2N)nc2ccccc21`, the viability in assay [1] is 101%; in [3], 101% (inactive); in assay [4], 85.3% (inactive); in [5] it was 75.6% (inactive); in assay [6] (setting [16]), 81.7%; in [6] (setting [17]) it was 75.6%. Also, the viability is 108% (inactive) in [12] and 98.8% (inactive) in assay [13]. For the same compound, the Her2 level in assay [2] was 84.5% (inactive). In addition, the differential viability (reversal) in assay [6] (H69AR cells + 2 uM doxorubicin) was -6.16% (inactive). Further, the results for the inhibition in assay [7], in assay [8] and in assay [14] were -5.6% (inactive), -2% (inactive) and 2.16% (inactive), respectively. In addition, the growth inhibition was 2.3% (inactive) in assay [9] and 0.83% (inactive) in [10]. In assay [11], the viability increase is -1.72% (inactive). The RAM network inhibition in [15] is 3.47% (inactive).
In the case of `O=C(c1ccc(=O)[nH]c1)N(Cc1ccco1)C1(C(=O)NC2CCCC2)CCCCC1`, the viability was 102% in assay [1]; 102% (inactive) in assay [3]; 102% (inactive) in assay [4]; 104% (inactive) in assay [5]; 91.7% in [6] (setting [16]); 104% in assay [6] (setting [17]). Besides, the viability in assay [12] was 98.6% (inactive); in assay [13] it was 100% (inactive). Also, the Her2 level in [2] is 99.5% (inactive). For the same compound, the differential viability (reversal) in assay [6] (H69AR cells + 2 uM doxorubicin) was 11.9% (inactive). Moreover, the inhibition in [7] is -7.81% (inactive); in [8] it was -3.17% (inactive); in assay [14], -0.16% (inactive). In addition, the growth inhibition was 2.31% (inactive) in assay [9] and -5.5% (inactive) in assay [10]. In addition, the viability increase in [11] was -2% (inactive). Besides, in assay [15], the RAM network inhibition was 1.35% (inactive).
Regarding `O=C(CN1CCN(Cc2ccccc2F)C1=O)NCc1cccnc1`, the viability was 94.5% in assay [1]; 94.5% (inactive) in assay [3]; 108% (inactive) in [4]; 107% (inactive) in [5]; 90.4% in [6] (setting [16]); 107% in assay [6] (setting [17]). For the same compound, the results for the viability in assay [12] and in [13] were 100% (inactive) and 94.6% (inactive), respectively. Besides, the Her2 level in assay [2] was 94.5% (inactive). In assay [6] (H69AR cells + 2 uM doxorubicin), the differential viability (reversal) is 17% (inactive). The inhibition in assay [7] was -3.87% (inactive); in assay [8] it was -1.97% (inactive); in assay [14], 0.605% (inactive). Also, the results for the growth inhibition in assay [9] and in [10] were 2.81% (inactive) and 6.51% (inactive), respectively. For the same compound, in [11], the viability increase was -1.65% (inactive). In addition, the RAM network inhibition in assay [15] is 3.14% (inactive).
With `COc1ccc(C/C(N)=N/n2cnnc2)cc1Cl`, the viability in [1] was 94%; in assay [3], 94% (inactive); in [4], 103% (inactive); in assay [5] it was 102% (inactive); in [6] (setting [16]), 99.4%; in assay [6] (setting [17]), 102%. Moreover, the values for the viability in assay [12] and in assay [13] were 95.7% (inactive) and 99.8% (inactive), respectively. Moreover, in assay [2], the Her2 level is 100% (inactive). Besides, the differential viability (reversal) in assay [6] (H69AR cells + 2 uM doxorubicin) was 2.52% (inactive). Besides, the inhibition is -2.21% (inactive) in [7], -0.83% (inactive) in [8] and 1.04% (inactive) in assay [14]. Besides, the growth inhibition is -9.88% (inactive) in assay [9] and -12% (inactive) in assay [10]. Also, the viability increase in assay [11] was -0.81% (inactive). For the same compound, the RAM network inhibition in assay [15] was 2.47% (inactive).
Turning to `CCC(=O)Nc1cccc(Br)c1`, the viability was 114% in [1]; 114% (inactive) in assay [3]; 113% (inactive) in [4]; 95.4% (inactive) in assay [5]; 97.7% in assay [6] (setting [16]); 95.4% in assay [6] (setting [17]). Moreover, the viability was 96.4% (inactive) in assay [12] and 85.5% (inactive) in assay [13]. Moreover, in [2], the Her2 level was 116% (inactive). In assay [6] (H69AR cells + 2 uM doxorubicin), the differential viability (reversal) is -2.25% (inactive). The inhibition in assay [7] was -4.4% (inactive); in assay [8] it was -8.06% (inactive); in [14] it was -0.04% (inactive). Moreover, the growth inhibition was -9.21% (inactive) in [9] and 2.72% (inactive) in assay [10]. Moreover, the viability increase in assay [11] was -0.82% (inactive). The RAM network inhibition in assay [15] was -0.05% (inactive).
Consider `Cc1cc(C)cc(N(CC(=O)NC2CCC(C)CC2)S(=O)(=O)c2c(C)noc2C)c1` (stereo not drawn), for which the viability is 104% in [1]; 104% (inactive) in [3]; 94% (inactive) in [4]; 88.1% (inactive) in [5]; 83.8% in assay [6] (setting [16]); 88.1% in [6] (setting [17]). The results for the viability in assay [12] and in [13] were 97.5% (inactive) and 94.9% (inactive), respectively. Besides, the Her2 level in assay [2] was 101% (inactive). The differential viability (reversal) in assay [6] (H69AR cells + 2 uM doxorubicin) is 4.2% (inactive). In addition, the inhibition in assay [7] is -3.59% (inactive); in assay [8], -5.67% (inactive); in [14] it was 2.36% (inactive). For the same compound, the values for the growth inhibition in [9] and in assay [10] were -23.2% (inactive) and -18.5% (inactive), respectively. Moreover, the viability increase in assay [11] was -1.82% (inactive). In addition, the RAM network inhibition in assay [15] was 11.3% (inactive).
For the compound `CCOc1ccccc1NC(=O)CSc1nnc(Cc2cccn2C)n1-c1ccc(F)cc1`, the viability is 92.5% in [1]; 92.5% (inactive) in [3]; 97.4% (inactive) in assay [4]; 79.9% (inactive) in [5]; 78.6% in assay [6] (setting [16]); 79.9% in assay [6] (setting [17]). Further, the viability in assay [12] is 75.5% (inactive); in assay [13] it was 78.2% (inactive). In addition, the Her2 level in assay [2] was 78.5% (inactive). The differential viability (reversal) in assay [6] (H69AR cells + 2 uM doxorubicin) is 1.24% (inactive). Further, the inhibition was -1.28% (inactive) in assay [7], -1.17% (inactive) in assay [8] and 1.11% (inactive) in assay [14]. Also, the growth inhibition in assay [9] was 5.28% (inactive); in assay [10], 7.75% (inactive). Moreover, the viability increase in assay [11] was -5.25% (inactive). For the same compound, the RAM network inhibition in assay [15] is 4.07% (inactive).
